HepG2 tox – counter-screen for TGF-b inhibitors: cytotoxicity in HepG2 cells; HepG2 CAGA-GFP viability, ATP luminescence, 18 h; Potency, µM (top dose mostly 46.1 µM), inactives show top-dose activity change, negative = cytotoxicity, hits mostly cytotoxic; 0.76% of 410,000 active
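HepG2 CAGA-GFP cells (1000/well, DMEM with 1% FBS) received compound, then TGF-beta at 500 pg/mL final, and were incubated 18 hours at 37 degrees C. Viability was read by CellTiter-Glo luminescence. Media-only wells were set as complete cell-killing and DMSO as no toxicity.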
DT40 TDP1 CPT – DT40-hTDP1 cell growth loss with CPT. 12% of 420,000 active. chicken DT40 Tdp1-/-;hTDP1 cells + 20 nM CPT, ATP luminescence, 48 h. Potency, µM (top dose mostly 46.2 µM), for the others: top-dose activity change, negative = growth inhibition, hits mostly inhibitors; also: % is scaled to controls: 0 for no effect and ±100 for the full control effect; nearly all actives have a fitted effect of over 55% in size
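Chicken DT40 Tdp1-/- cells stably complemented with human TDP1 were seeded at 400 cells/well in medium containing 20 nM camptothecin, exposed to pin-transferred compounds, and grown at 37 °C for at least 48 hr. Viability was read as ATP luminescence.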
S2 tox – cell viability loss in ATXN counter-screen; S2 cells (HEK-293 line with an ATXN2-luciferase reporter) viability, CellTiter-Fluor protease fluorescence, 24 h; Potency, µM (series often up to 56.7 µM), actives largely listed as cytotoxic; 0.49% of 400,000 active; AID 651635; also: nearly all actives have a fitted effect of over 40% in size
DT40 TDP1 no CPT – qHTS for Inhibitors of human tyrosyl-DNA phosphodiesterase 1 (TDP1): qHTS in cells in absence of CPT; DT40 Tdp1-/- hTDP1 cells, no CPT, ATP luminescence, 48 h; Potency, µM (doses to about 46.2 µM), without a hit: at the top dose activity change, negative = growth inhibition, actives largely listed as inhibitors; 15% of 420,000 active; also: % is scaled to controls: 0 for no effect and ±100 for the full control effect; nearly all actives have a fitted effect of over 55% in size
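No-CPT arm: Tdp1-/-;hTDP1 DT40 cells (400/well) plus compounds, incubated ≥48 hr at 37 °C. Readout CellTiter-Glo luminescence.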
ATXN2 expr inh – reduces ATXN2 reporter expression in HEK-293 cells; 0.72% of 360,000 active; AID 1745845; Potency, µM (top dose mostly 57 µM), for the others: at the top dose activity change, negative = inhibition, most hits filed as inhibitors; HEK-293 ATXN2-luciferase reporter, luminescence, 24 h; also: % is scaled to controls: 0 for no effect and ±100 for the full control effect; nearly all actives have a fitted effect of over 55% in size
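ATXN2-luciferase reporter cells (luciferase flanked by upstream and downstream ATXN2 gene portions) were treated 24 h at 37 °C with compounds at up to 57 uM. SteadyGlo luminescence gave expression; GF-AFC fluorescence gave viability.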
TGFb inhibitor – inhibitors of TGF-b signaling; Potency, µM (top dose mostly 46.1 µM), without a hit: top-dose activity, negative = inhibition, actives largely listed as inhibitors; 1.2% of 410,000 active; HepG2 CAGA-GFP TGF-b/SMAD3 reporter, GFP fluorescence, 18 h; TGF-beta stimulated, 500 pg/mL final; also: % is scaled to controls: 0 for no effect and ±100 for the full control effect; nearly all actives have a fitted effect of over 65% in size
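GFP signal (ex488/em500-530) from TGF-beta-stimulated HEPG2 CAGA-GFP cells, 500 pg/mL final, 18 h at 37 degrees C in DMEM plus 1% FBS, normalized to unstimulated and DMSO-stimulated controls.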
* = called active by the depositor; i = inactive; u = inconclusive; x = not tested or not shown; [ ] = remark or other dose. Only some compounds are listed: those with a hit (about 17% of all), similar ones and a draw of the others. Calls follow the shape of the dose curve; as a rule, active = well fitted curve in the direction sought with a large enough effect; inconclusive = small, poorly fitted or top-dose-only effect, or another doubt; inactive = no such curve, though single readings can be large; an effect the other way counts as inactive or inconclusive. Potency is read from the fitted curve at half-maximal effect.

SMILES	HepG2 tox	DT40 TDP1 CPT	S2 tox	DT40 TDP1 no CPT	ATXN2 expr inh	TGFb inhibitor
O=C1C2C3C=CC(CC3)C2C(=O)N1c1ccc(Br)cc1[N+](=O)[O-] (centres undefined)	-1.9%	-10.0%	i	-38.5%	-1.5%	0.0%
O=S(=O)(NCc1ccc(F)cc1)c1ccc(N2CCCCS2(=O)=O)cc1	-17.2%	23.1µM*	i	20.6µM*	-31.4%	-18.4%
O=c1[nH]cnc2c1ncn2C1OCC(O)C(O)C1O (centres undefined)	-14.6%	-9.4%	i	-10.7%	7.7%	-2.5%
COc1ccc(C(=O)N/C(=C\c2ccccc2)C(=O)Nc2ccc(C(=O)NCC(=O)O)cc2)cc1	11.8%	-7.4%	i	-17.4%	-10.5%	16.2%
COc1ccccc1-c1nc(SCC(=O)c2ccccc2)n[nH]1	-7.7%	u	i	16.4µM*	47.6%	-19.8%
COc1ccc2c(c1)sc1nc(=O)ccn12	6.3%	9.4%	i	-26.9%	-2.5%	-4.2%
COc1ccccc1Nc1cc(C)nc(Nc2ccccc2OC)n1	-40.9%	20.6µM*	u	23.1µM*	-3.9%	-10.5%
CCn1c(=O)n(CC)c2cc(N3CCCC3)c(NC(=O)c3ccccc3OC)cc21	-22.3%	6.51µM*	u	5.8µM*	-28.3%	-2.4%
O=C(Nc1ccccc1-c1ccccc1)C1CCCCC1	-4.0%	-10.8%	i	-4.8%	21.7%	3.1%
COc1ccc(OC)c(C(c2nnnn2Cc2ccccc2)N2CCN(C3CCCCC3)CC2)c1 (centres undefined)	-0.5%	18.4µM*	u	u	-11.2%	12.8%
O=C(O)c1ccc(Nc2nc(-c3cc4ccccc4oc3=O)cs2)cc1O	-0.5%	u	x	u	-3.6%[11.3 µM]	1.6%
Cc1ccc(-c2[nH]ncc2/C=C(\C#N)C(=O)NC2CCCCC2)cc1	-53.6%	u	u	20.6µM*	-31.5%	u
c1cnc2cc3c(cc2n1)[C@@H]1CNC[C@H]3C1	x	2.5%	i	5.9%	x	x
N#CN1C2CCC1CC(O)(c1ccccc1)C2 (centres undefined)	4.5%	-0.6%	i	-6.7%	12.9%	13.6%
CCN(CC)CCCNC(=O)c1cc2c(-c3ccc(Cl)cc3)nn(C)c2s1	-93.3%	7.31µM*	x	5.8µM*	25.1µM*	u
Cc1ccc(C)c(N2CCN(C(=O)C3CCCN(c4ncnc5c4nc4n5CCCCC4)C3)CC2)c1 (centres undefined)	-45.3%	16.4µM*	u	23.1µM*	u	17.8µM*
CCCCN(C)C(=O)C1CCCN(c2ncnc3onc(-c4ccc(F)cc4)c23)C1 (centres undefined)	-29.4%	14.6µM*	u	23.1µM*	-16.6%	-24.2%
O=C(COC(=O)c1ccc([N+](=O)[O-])o1)Nc1ccc2c(c1)OC(F)(F)O2	-3.8%	-22.8%	u	-1.2%	x	4.8%
CCN(CC)CCCNC(=O)C(C)n1nc(C)n2c(cc3occc32)c1=O (centres undefined)	12.1%	-4.5%	i	-4.9%	-0.7%	0.2%
Cn1cc(-c2nc3cnc(Oc4ccccc4)nc3n(C)c2=O)c2ccccc21	x	2.6%	x	6.2%	x	x
c1coc(Cn2c(SCc3nc4ccccc4[nH]3)nnc2-c2cnccn2)c1	-36.8%	u	i	23.1µM*	-9.5%	-7.2%
COc1ccc(CN(C)C(=O)COC(=O)c2cnc(Cl)c(Cl)c2)cc1	-4.8%	3.4%	i	-4.7%	8.0%	-7.8%
CN(C(=O)CSc1nc2ccccc2c(=O)n1-c1ccccc1Cl)C1CCS(=O)(=O)C1 (centres undefined)	-7.2%	-22.9%	u	u	2.3%	9.2%
COc1ccc(C(=O)NNC(=O)C(=O)NC2CCCCC2)cc1	9.1%	-19.1%	i	u	3.7%	-3.7%
COc1cccc(CNS(=O)(=O)c2ccc(N3CCCCS3(=O)=O)cc2)c1	-21.1%	23.1µM*	i	16.4µM*	-18.8%	u
SMILES	HepG2 tox	DT40 TDP1 CPT	S2 tox	DT40 TDP1 no CPT	ATXN2 expr inh	TGFb inhibitor
CCS(=O)(=O)c1ccc2oc(SCC(=O)NC(C)C3CC4CCC3C4)nc2c1 (centres undefined)	10.9%	u	i	16.4µM*	-3.5%	-3.4%
C=C(C)CSc1nc2sc3c(c2c(=O)n1-c1ccccc1)CC(C(C)C)OC3 (centres undefined)	-0.4%	-21.4%	i	2.0%	-3.5%	13.2%
COc1cccc(CNC(=O)CCc2c(C)c3ccc(O)c(C)c3oc2=O)c1	-23.9%	3.8%	x	-13.7%	x	u
Cc1ccc(-n2ncc3c(NCC(C)C)ncnc32)c(C)c1	3.5%	23.1µM*	i	u	5.1%	5.2%
COc1cccc(-c2cc(C(F)(F)F)nc(-n3cncn3)n2)c1	-4.7%	-13.7%	u	-23.4%	0.2%	-4.7%
Cc1ccc(/C=N/N(C)S(=O)(=O)c2ccc(C)cc2)cc1	-4.5%	23.1µM*	i	20.6µM*	-22.6%	-26.3%
CC(C)c1ccc(NC(=O)C2Cc3ccccc3N2C(=O)c2ccccc2)cc1 (centres undefined)	0.4%	18.4µM*	i	5.8µM*	1.4%	1.4%
Cc1cc(C)c2c(N)c(C(=O)Nc3ccc([N+](=O)[O-])cc3)sc2n1	-2.5%	-0.2%	i	17.6%	26.5%	-0.8%
COC(=O)c1ccc(OC)c(Cn2c(=O)n(-c3cccc(Cl)c3)c(=O)c3c2c2cc(C)ccc2n3C)c1	-2.1%	-12.8%	i	0.7%	-1.0%	7.5%
Cc1cccc(NC(=O)CSc2ncnc3sc(C)c(C)c23)n1	-5.8%	16.4µM*	i	18.4µM*	-23.5%	1.5%
CCN(CC)C(=O)CSc1nnc(-c2ccccn2)n1Cc1ccccc1	3.7%	-12.5%	i	-6.9%	6.6%	12.1%
O=C(N/N=C/c1ccccn1)c1ccc(NC(=O)c2cccc([N+](=O)[O-])c2)cc1	-19.2%	-17.1%	i	u	15.9%	3.1%
O=CNc1cc(-c2cccc(F)c2)cn2c(-c3ccc(F)c(Cl)c3)cnc12	-17.6%	23.1µM*	i	11.6µM*	u	-21.3%
CCOc1ccc(C(=S)NC2CCCCC2)cc1OCC	-1.3%	u	i	4.61µM*	5.7%	-2.3%
COc1ccc(S(=O)(=O)Nc2cc3c(cc2NCc2ccccc2)n(C)c(=O)n3C)cc1	-13.2%	8.2µM*	i	u	45.4%	45.0%
